Laboratory results: ChEMBL document CHEMBL1157539, “Thousands of chemical starting points for antimalarial lead identification” (Nature, 2010)

Tests used:
Format in all cases: functional
Plasmodium falciparum [1] = experiment: GSK_TCMDC: Inhibition of Plasmodium falciparum 3D7 in whole red blood cells, using parasite LDH activity as an index of growth. Test compounds present at 2uM
Plasmodium falciparum [2] = experiment: GSK_TCMDC: Inhibition of Plasmodium falciparum Dd2 in whole red blood cells, using parasite LDH activity as an index of growth. Test compounds present at 2uM
HepG2 = experiment: GSK_TCMDC: Percent inhibition of human HepG2 cell line. Test compounds present at 10uM.

Row | SMILES | Inhibition (Plasmodium falciparum [1]) [%] | Inhibition (Plasmodium falciparum [2]) [%] | Inhibition (HepG2) [%]
1 | Cc1ccc(O)c(Nc2c3c(c(C#N)c4nc5ccccc5n24)CCC3)c1 | 85 | 2 | 7
2 | COc1ccc2nccc([C@@H](O)CN3CCC(NC(=O)c4ccc(-c5ccc(C#N)cc5)cc4)CC3)c2c1 | 100 | 91 | 42
3 | Cn1c(Nc2nnc(C3CC3)s2)nc2cc(Nc3ccnc(Nc4cccc(CS(C)(=O)=O)c4)n3)ccc21 | 97 | 83 | 0
4 | CCN(CC)C(=O)c1cccc(C=Cc2ccc(-c3c(C)[nH]c(C)c(Cl)c3=O)cc2)c1 | 96 | 96 | 9
5 | CN(CCN1CCC(c2c[nH]c3ccccc23)CC1)c1ccc(-c2nc3cc(Cl)c(Cl)cc3[nH]2)cc1 | 100 | 100 | 22
6 | COc1ccc(-c2cccc(NC(=O)c3ccc(C#N)cc3)c2)cc1CN1CCCC1.O=C(O)C(F)(F)F | 98 | 15 | 30
7 | Cl.O=S(=O)(Nc1ccc2nccc(N3CCNCC3)c2c1)c1ccc(-c2ccccc2)cc1 | 100 | 0 | 0
8 | Cc1cc(N2Cc3ccccc3C2)nc(Nc2ccc(S(=O)(=O)N3CCOCC3)cc2)n1.Cl | 100 | 85 | 13
9 | CNCCNCc1cccc(-c2ccc(-c3nc4cc(C(F)(F)F)ccc4[nH]3)s2)c1.O=C(O)C(F)(F)F | 98 | 85 | 31
10 | CCNc1cc(C(=O)N[C@@H](Cc2ccccc2Cl)[C@H](O)CNC(C)CCCC(C)C)cc(N2CCCCS2(=O)=O)c1.Cl (some centres not stated) | 97 | 62 | 12
11 | N#Cc1ccc(N2CCN(Cc3cccc(-c4ccc(-c5nc6ccccc6[nH]5)cc4)c3)CC2)nc1.O=C(O)C(F)(F)F | 89 | 40 | 45
12 | O=C(Nc1cccc(-c2cccc(-c3nc4ccccc4[nH]3)c2)c1)c1csnn1 | 90 | 27 | 31
13 | Cc1ccnc(NC(c2ccc(Cl)c([N+](=O)[O-])c2)c2ccc3cccnc3c2O)c1 (configuration not stated) | 89 | 57 | 47
14 | CN(C)CCCn1cncc1-c1ccc2ncnc(Nc3ccc(OCc4ccccc4)cc3)c2c1 | 100 | 100 | 37
15 | O=C(Nc1cc(Cl)ccc1O)c1cnn2c(C(F)(F)F)cc(-c3cccs3)nc12 | 100 | 74 | 8
16 | C=CCOc1ccc(C2C(C(=O)OC)=C(C)NC3=C2C(=O)c2ccccc23)cc1OC (configuration not stated) | 82 | 65 | 0
17 | COc1ccc(-c2ccc(NC(=O)c3ccccc3)cc2)cc1CN1CCCN(C)CC1.O=C(O)C(F)(F)F | 92 | 17 | 24
18 | CC(C)(C)c1cc(C(=O)Nc2cccnc2)cc(C(=O)Nc2cccnc2)c1 | 95 | 35 | 0
19 | CS(=O)(=O)c1cccc(-c2cnc3[nH]cc(-c4ccc(CCC(=O)O)cc4)c3c2)c1 | 97 | 99 | 1
20 | Cc1ccc(NC(=O)c2ccc3ncccc3c2)cc1OC1CCN(C(C)C)C1.O=C(O)C(F)(F)F (configuration not stated) | 95 | 37 | 12

Row | SMILES | Inhibition (Plasmodium falciparum [1]) [%] | Inhibition (Plasmodium falciparum [2]) [%] | Inhibition (HepG2) [%]
21 | CC1CCN(C(=O)CSc2nc(-c3ccc(C(C)C)cc3)no2)CC1 | 98 | 84 | 0
22 | Cc1ccccc1OCC(O)CN1CCC(C2CCN(CC(O)COc3ccccc3C)CC2)CC1 (configuration not stated) | 100 | 51 | 12
23 | CSc1ccc(CN2CCC(NC(=O)c3ccc(-c4ccc(N(C)C)cc4)s3)CC2)cc1.O=C(O)C(F)(F)F | 86 | 26 | 30
24 | Cc1cc(=NN=Cc2ccc(F)cc2)c2cc(F)ccc2[nH]1 | 100 | 61 | 6
25 | COc1ccc2ncc(Cl)c(CCN3CCC(NCc4ccc5c(n4)NC(=O)CS5)CC3)c2c1.Cl | 100 | 34 | 26
26 | Cc1cccc2nc(-c3cccc(-c4ccc(NC(=O)c5ccoc5)cc4)c3)[nH]c12 | 99 | 56 | 65
27 | FC(F)(F)c1ccc2[nH]ccc(=NN=Cc3ccc(Cl)cc3)c2c1 | 100 | 53 | 5
28 | COc1ccc2c(N/N=C/c3ccccc3[N+](=O)[O-])ccnc2c1 | 100 | 97 | 98
29 | O=C(/C=C/c1ccc(Cl)c(Cl)c1)NCCCCCN1CCC(CCNC(=O)Cc2ccc(Cl)cc2)CC1 | 83 | 0 | 45
30 | Cl.c1ccc(Oc2ccc(Nc3ccnc(Nc4ccc5cn[nH]c5c4)n3)cc2)cc1 | 94 | 33 | 6
31 | O=C(CCCCCNC(=O)c1ccc(O)c(-c2ccc(Cl)c(Cl)c2)c1)NCCN1CCOCC1 | 95 | 0 | 0
32 | CN(C)C(CNC(=O)c1cc(-c2ccncc2)c(-c2cc3ccccc3[nH]2)o1)c1ccccc1.O=C(O)C(F)(F)F (configuration not stated) | 96 | 62 | 3
33 | Cc1cc(N[C@@H](CC(C)C)C(=O)NCCCOC(C)C)nc(NCCc2ccc(F)cc2)n1.O=C(O)C(F)(F)F | 87 | 19 | 5
34 | CCN1CCC(N(Cc2ccc(-c3ccc(C(F)(F)F)cc3)cc2)C(=O)Cn2c(CCc3cccc(F)c3F)cc(=O)c3ccccc32)C1.O=C(O)C(O)C(O)C(=O)O (configuration not stated) | 93 | 84 | 43
35 | CCN(CC)CCn1c(=N)n(CC(O)c2ccc(Cl)c(Cl)c2)c2ccccc21.Cl (configuration not stated) | 99 | 88 | 35
36 | CN(C)Cc1c(O)ccc2[nH]c(-c3ccc(F)cc3F)nc12 | 99 | 17 | 4
37 | O=C(CSc1nc2ccccc2c(=O)n1C1CC1)Nc1cc(C(F)(F)F)ccc1Cl | 97 | 96 | 5
38 | O=C(/C=C/c1ccc(Cl)c(Cl)c1)NCCCCCN1CCCN(C(=O)Nc2cc(F)cc(F)c2)CC1 | 94 | 1 | 4
39 | CN(C(=O)/C=C/c1c(Cl)cccc1Cl)C1CCN(CCCCCNC(=O)/C=C/c2ccc(Cl)c(Cl)c2)CC1 | 92 | 62 | 78
40 | CC(C)(C)OC(=O)[C@H](CC(N)=O)NC(=O)c1ccc(-c2ccc(-c3nc4cc(C(F)(F)F)ccc4[nH]3)s2)cc1 | 94 | 88 | 62

Row | SMILES | Inhibition (Plasmodium falciparum [1]) [%] | Inhibition (Plasmodium falciparum [2]) [%] | Inhibition (HepG2) [%]
41 | O=C(Nc1cccc(CN2CCCN(Cc3ccc(O)cc3)CC2)c1)c1cccc(C(F)(F)F)c1.O=C(O)C(F)(F)F | 100 | 71 | 9
42 | CC(=O)Oc1cc(OCc2ccccc2)c(OC(C)=O)c(OCc2ccccc2)c1 | 94 | 78 | 11
43 | Cc1cc(NC(=O)CCCN2CCN(c3cccc(Cl)c3Cl)CC2)ccc1N1CCN(C(C)C)CC1.Cl | 100 | 53 | 86
44 | Br.Oc1ccc(CCNCCCCCCNCCc2ccc(-c3ccccc3)cc2)cc1O | 100 | 8 | 72
45 | CCCc1ccc(N2C(N)=NC(N)=NC2(C)C)cc1.Cl | 94 | 0 | 59
46 | CCN(CCCN1CCCCC1)c1cc(C)nc(Nc2cccc(C(F)(F)F)c2)n1.O=C(O)C(F)(F)F | 100 | 88 | 25
47 | O=C(CCCCCNC(=O)c1ccc(O)c(-c2ccc(Cl)c(Cl)c2)c1)NCCc1ccc(Cl)c(Cl)c1 | 97 | 20 | 57
48 | CNc1ccc(CNCc2ccc(-c3ccc(-c4nc5cc(F)ccc5[nH]4)cc3)cc2)cc1.O=C(O)C(F)(F)F | 100 | 95 | 38
49 | CC1(C)CN(CCC2CCC(NC(=O)/C=C/c3ccc(F)cc3F)CC2)Cc2ccc(C#N)cc21.Cl (configuration not stated) | 88 | 77 | 39
50 | CC(=O)Nc1cccc(-c2cn(-c3ccc(OCc4cccc(F)c4)c(Cl)c3)c3ncncc23)c1 | 100 | 66 | 7
51 | COc1ccc(C2CC(c3cccs3)=NN2C(=O)c2ccco2)cc1OC (configuration not stated) | 100 | 97 | 0
52 | CCc1ccc(CN2CCC(NC(=O)c3ccc(-c4ccccc4F)s3)CC2)cc1.O=C(O)C(F)(F)F | 80 | 12 | 35
53 | COc1ccc(S(=O)(=O)N2CCC3(CC2)OCC(=O)NC3c2ccc(Cl)c(Cl)c2)cc1 (configuration not stated) | 91 | 44 | 0
54 | C=CCNC(=O)C(C)c1ccc2cc(OC)ccc2c1 (configuration not stated) | 92 | 90 | 4
55 | Clc1cc(Nc2ncnc3sc(C#Cc4ncc[nH]4)cc23)ccc1OCc1ccccn1 | 100 | 6 | 10
56 | N[C@@H](COc1cccc2c(-c3ccncc3)c(-c3cccc(NC(=O)Nc4ccccc4)c3)nn12)c1ccccc1 | 100 | 71 | 9
57 | CCCCCN1CCC(NC(=O)c2ccc(C(=O)Nc3ccc(C(C)C)cc3)cc2)C1.O=C(O)C(F)(F)F (configuration not stated) | 95 | 17 | 38
58 | COc1ccc(NC(=O)/C=C/c2ccccc2Cl)cc1OCCN1CCC(NCc2ccccc2)CC1 | 100 | 100 | 28
59 | O=C(Nc1ccc(C(=O)OCC2CCCCC2)cc1)N[C@@H](Cc1ccc(O)cc1)C(=O)NC1CCN(Cc2ccc(O)cc2)C1.O=C(O)C(F)(F)F (some centres not stated) | 91 | 0 | 6
